Assay outcomes as filed in PubChem BioAssay.
The full list was thinned out, with hits kept by preference.
TTR transcr act = TTR transcription activators in neuroblastoma reporter cells, primary screen, cell-based, luminescence, SH-SY5Y, TTR promoter Gaussia luciferase | 100% = recombinant luciferase protein wells | activation, % at 16.7 µM | actives 1.3% (n = 92,000);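 active = activation above the mean of all tested compounds plus 3 SD, cut at about 9.5% in these data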;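 also: cells exposed to compounds for one day before reading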
TTR inh HuH7 = TTR promoter reporter inhibitors in hepatoma cells, counter-screen for TTR transcription activator project, cell-based, luminescence, HuH7 hepatoma; shares compounds with TTR transcr act; HuH7 TTR promoter-Gaussia luciferase reporter; inhibition, % at 16.7 µM; actives 4% (n = 1,100); AID 1117279, 2014;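 active = average inhibition above the solvent-only control wells' mean plus 3 SD, cut at about 15% in these data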;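 also: inhibitors lower well luminescence so higher value means more inhibition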
TTR act confirm = TTR transcription activators, retest, confirmation, cell-based, luminescence, SH-SY5Y, triplicate. SHSY5Y TTR promoter Gaussia luciferase; 100% = purified Lucia enzyme wells, no cells. AID 1117280, 2014. activation, % at 16.7 µM. shares compounds with TTR transcr act. 1,100 tested, under 10 active;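 active = mean activation above a set limit taken from the earlier primary screen, cut at about 11% in these data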
Large screens that a line does not name were inactive (follow-up assays come after a bar, where shown).

Cc1c(C2(O)CCCCC2)[nH]c2ccc(C(F)(F)F)cc12	none
CCCn1c(=O)c(Cc2ccccc2)c(O)c2ccccc21	TTR transcr act 10.7 | TTR inh HuH7 inactive | TTR act confirm inactive
CC1(c2nnnn2Cc2ccccc2)CCSCC(=O)N1Cc1cccs1 (centres undefined)	none
O=C(c1cccs1)n1ccc2ccc(-c3ccc4ccn(Cc5ccccc5)c4c3)cc21	none
COc1cccc(C2NC(=O)NC(C)=C2C(=O)Nc2ccc(C)cc2)c1 (centres undefined)	TTR transcr act 21.2 | TTR inh HuH7 inactive | TTR act confirm inactive
COc1ccc(OC)c(N/C=C2/CCCCC2=O)c1	TTR transcr act 11 | TTR inh HuH7 inactive | TTR act confirm inactive
CCOC(=O)CSCC(=O)Nc1ccc(S(=O)(=O)N2CCCCC2)cc1	none
COc1cc(Cn2cc([C@]34C[C@H]5C(=O)N(C)CC(=O)N5[C@H]3N(S(=O)(=O)c3ccccc3)c3ccccc34)c3ccccc32)cc(OC)c1	none
c1cc2ccn(CC3CC3)c2cc1-c1ccc2ccn(CC3CC3)c2c1	none
CCOC(=O)Cn1c(=O)oc2cc(S(=O)(=O)N3CCN(c4ccccn4)CC3)ccc21	none
COCCCNC(=O)C[C@H]1C[C@@]2(C(=O)OC)C(=C[C@H](C3CCCC3)O[C@@H]2C)N(Cc2cccc3ccccc23)C1=O	none
O=C1C2C3C=CC(C4CC34)C2C(=O)N1c1cccc2ccccc12 (centres undefined)	none
O=C(N1CCC(C(O)(c2ccccc2)c2ccccc2)CC1)n1ncc(C(O)(c2ccccc2)c2ccccc2)n1	none
O=c1cc(N2CCN(c3cccc(C(F)(F)F)c3)CC2)[nH]c(=O)n1C1CCCCC1	none
COc1ccccc1CN(CC(=O)NCc1ccco1)C(=O)CNS(=O)(=O)c1ccc(C)cc1	TTR transcr act 12 | TTR inh HuH7 inactive | TTR act confirm inactive
O=C(Nc1ccc(F)cc1)C1CCN(C(=O)NCc2ccccc2)CC1	none
CCOc1ccccc1CNCCNCC(C)O (centres undefined)	none
COCCn1c(SCC(=O)NC(C)c2ccccc2)nc2ccccc21 (centres undefined)	none
COC(=O)[C@]12C[C@H](CC(=O)N3CCOCC3)C(=O)N(Cc3ccc(Cl)cc3Cl)C1=C[C@H](C1CCCC1)O[C@@H]2C	none
COc1cccc(NC(=O)COC(=O)c2c3c(nc4ccccc24)CCC(C)C3)c1 (centres undefined)	TTR transcr act 11 | TTR inh HuH7 inactive | TTR act confirm inactive
CC(=O)c1c(O)cc(C(C)C)n(-c2ccccc2)c1=O	none
Cc1ccc(/C=N/NC(=O)c2n[nH]c3c2CCCC3)cc1	none
C=CCCC[C@H]1OC(=O)[C@H](C)NC(=O)[C@H](C(C)C)NC(=O)[C@@H]2CCCN2C(=O)[C@H](Cc2ccccc2)OC(=O)[C@@H](C(C)C)N(C)C(=O)[C@H](C(C)C)NC(=O)C1(C)C	none
COc1ccc(OC)c(/C=C2\SC(=S)N(C(C(=O)O)c3ccccc3)C2=O)c1 (centres undefined)	TTR transcr act 16 | TTR inh HuH7 inactive | TTR act confirm inactive
C/C=C/C=C\C(=O)Nc1cccc(C2=NOC3(C2)C[C@@H](C(N)=O)N(C(=O)/C(C)=C/C)C3)c1 (some centres undefined)	none
O=C(NCc1ccccc1Cl)NC(=O)c1ccccc1	none
O=C(c1ccc(Cl)cc1)N1CCN(c2ccccn2)CC1	none
O=C(NCC(c1ccccc1)c1ccccc1)[C@H](Cc1c[nH]c2ccccc12)NC1(C(=O)NC2CCCCC2)CCCC1	none
CC1(C)CC(=O)C(C=NCCN2CCN(C(=S)NC3CCCCC3)CC2)=C(O)C1	none
Nc1ccccc1SCC(=O)Nc1cccc2ccccc12	none
COc1cccc2cc(C(C)N(CCCN3CCOCC3)C(=S)Nc3cccc(C)c3)oc12 (centres undefined)	none
CC1=C[C@]2(CN(CC3CC3)C3=N[C@H](c4ccccc4)CC(=O)N32)n2c(=O)n(-c3ccccc3)c(=O)n2C1	none
CN1CC(=O)N2[C@@H](C[C@]3(c4c[nH]c5ccccc45)c4ccccc4N(S(=O)(=O)c4ccccc4)[C@H]23)C1=O	none
COCCCNC(=O)c1ccc(Cn2c(=O)c3ccccc3n(Cc3ccc([N+](=O)[O-])cc3)c2=O)cc1	none
CCC(C(=O)NCc1ccccc1)n1c(-c2cccs2)nc2ccccc21 (centres undefined)	TTR transcr act 11 | TTR inh HuH7 inactive | TTR act confirm inactive
CC(C)C[C@H](NC1(C(=O)NCCc2c[nH]c3ccccc23)CCOCC1)C(=O)NCCCc1ccccc1	none
COc1ccc2c(CCN3C(=O)c4ccccc4C3=O)c(-c3c(CCN4C(=O)c5ccccc5C4=O)c4ccccc4n3C(=O)OC(C)(C)C)[nH]c2c1	none
